Measurements as given in PubChem BioAssay (Tox21).
Unmarked numbers belong to inactive results. Inconclusive results are not listed. Where a call stands in place of a potency, no number is given. Activity calls are given as the source filed them. Unless noted, calls follow the shape of the dose curve; as a rule, active = well fitted curve in the direction sought with a large enough effect in the repeat runs; inconclusive = weak or mixed curves; inactive = no such curve, though single readings can be large; an effect the other way counts as inactive or inconclusive.

Assays:
[1] = biological target: Estrogen receptor beta (Homo sapiens) (UniProt Q92731); assay: qHTS assay to identify small molecule agonists of the estrogen receptor beta (ER-beta) signaling pathway (AID 1259377; active = well fitted activation curve with a large enough effect in the signal ratio in the repeat runs, not every such curve was filed as active; the % refers to the signal ratio)
Chain of Estrogen receptor beta (Homo sapiens) (Q92731 whole entry, looked up): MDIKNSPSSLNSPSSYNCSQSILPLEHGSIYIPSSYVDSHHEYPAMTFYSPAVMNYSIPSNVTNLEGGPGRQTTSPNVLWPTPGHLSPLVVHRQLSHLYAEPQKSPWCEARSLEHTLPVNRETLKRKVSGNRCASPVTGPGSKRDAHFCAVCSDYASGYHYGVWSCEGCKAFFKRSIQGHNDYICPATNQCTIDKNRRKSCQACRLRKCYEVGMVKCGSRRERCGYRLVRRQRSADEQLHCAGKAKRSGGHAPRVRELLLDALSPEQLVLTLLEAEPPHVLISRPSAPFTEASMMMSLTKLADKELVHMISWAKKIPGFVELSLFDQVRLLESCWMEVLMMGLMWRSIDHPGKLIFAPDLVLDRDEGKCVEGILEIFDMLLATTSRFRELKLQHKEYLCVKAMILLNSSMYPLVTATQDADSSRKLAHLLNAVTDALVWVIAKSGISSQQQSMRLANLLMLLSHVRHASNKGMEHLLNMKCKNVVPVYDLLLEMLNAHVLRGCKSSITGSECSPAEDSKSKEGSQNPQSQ
How it was run: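 ER-beta-UAS-bla HEK293T cells in medium with 2% charcoal-stripped FBS were exposed to compounds for 16 h at 37C. Beta-lactamase reporter activity was read as fluorescence after 2 h with LiveBLAzer B/G FRET substrate at room temperature.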

[2] = biological target: Estrogen receptor beta (Homo sapiens) (UniProt Q92731); assay: qHTS assay to identify small molecule antagonists of the estrogen receptor beta (ER-beta) signaling pathway (AID 1259378; active = well fitted inhibition curve with a large enough effect in the signal ratio in the repeat runs, not every such curve was filed as active; the % refers to the signal ratio)
How it was run: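 ER-beta-UAS-bla HEK293T (GripTite) cells in 2% charcoal-stripped FBS medium were preincubated 6 hr at 37C, dosed with compound, then stimulated with 1 nM E2 (final) for 16 hr; beta-lactamase reporter read by B/G FRET fluorescence after 2 hr substrate loading.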

[3] = qHTS assay to identify small molecule agonists of the androgen receptor (AR) signaling pathway in the presence of an antagonist - cell viability counter screen (AID 1259379); also: nearly all actives have a fitted effect of over 25% in size; also: potency is read from the fitted curve at half-maximal effect
How it was run: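 In MDA-kb2 cells (human breast carcinoma, MMTV-luciferase), compounds at 15 concentrations plus 3.0uM nilutamide; 16 hr, 37C, 0% CO2; CellTiter-Fluor fluorescence read for viability.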

[4] = qHTS assay to identify small molecule agonists of the estrogen receptor beta (ER-beta) signaling pathway - cell viability counter screen (AID 1259380); also: nearly all actives have a fitted effect of over 30% in size; also: potency is read from the fitted curve at half-maximal effect
How it was run: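 Viability of ER-beta-UAS-bla HEK293T cells was determined by CellTiter-Glo luminescence following 16 hr treatment with test compounds at 37C.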

[5] = qHTS assay to identify small molecule antagonists of the estrogen receptor beta (ER-beta) signaling pathway - cell viability counter screen (AID 1259382); also: series mostly up to about 92 µM; nearly all actives have a fitted effect of over 55% in size
How it was run: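 Tox21 10K library tested in qHTS format on ER-beta-bla HEK293T cells stimulated with 1nM E2; 16 hr treatment at 37C. Same-well CellTiter-Glo luminescence served as the cell viability measure.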

[6] = biological target: Estrogen receptor (Homo sapiens) (UniProt P03372); assay: qHTS assay to identify small molecule agonists of the estrogen receptor alpha (ER-alpha) signaling pathway in the presence of an antagonist (AID 1259383; calls by dose curve; also: top concentration of the series differs between compounds; nearly all actives have a fitted effect of over 15% in size)
Chain of Estrogen receptor (Homo sapiens) (P03372 whole entry, looked up): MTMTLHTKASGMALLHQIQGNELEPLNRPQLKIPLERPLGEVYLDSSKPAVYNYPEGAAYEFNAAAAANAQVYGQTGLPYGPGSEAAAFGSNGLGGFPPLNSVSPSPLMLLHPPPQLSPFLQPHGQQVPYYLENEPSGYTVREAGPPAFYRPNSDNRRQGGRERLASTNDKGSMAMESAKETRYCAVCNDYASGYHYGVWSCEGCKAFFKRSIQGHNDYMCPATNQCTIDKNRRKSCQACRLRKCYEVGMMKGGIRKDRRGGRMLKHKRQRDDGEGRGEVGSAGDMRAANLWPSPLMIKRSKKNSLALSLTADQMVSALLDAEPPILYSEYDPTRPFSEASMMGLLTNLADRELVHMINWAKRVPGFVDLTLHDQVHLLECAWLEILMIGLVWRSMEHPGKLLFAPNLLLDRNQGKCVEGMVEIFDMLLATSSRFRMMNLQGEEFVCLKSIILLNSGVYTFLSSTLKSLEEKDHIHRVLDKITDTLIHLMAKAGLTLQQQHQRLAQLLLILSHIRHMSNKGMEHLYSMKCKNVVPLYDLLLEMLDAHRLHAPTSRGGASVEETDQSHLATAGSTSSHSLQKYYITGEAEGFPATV
How it was run: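 In VM7Luc4E2 cells, 4,000 per well, compounds at 15 concentrations were co-incubated 22hr at 37C with 10.0nM final ICI-182,780. Luminescence from the stably transfected 4×ERE-luciferase reporter was recorded 30min after ONE-Glo addition.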

[7] = qHTS assay to identify small molecule agonists or antagonists of the thyroid stimulating hormone receptor (TSHR) signaling pathway - wild type cell line counter screen (AID 1259384; calls by dose curve)
How it was run: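 Wild-type HEK293 cells were plated 18 h at 37 C/5% CO2, pin-dosed with compound plus Ro20-1724 medium, held 30 min at room temperature, then given cAMP-d2 and anti-cAMP-cryptate; fluorescence was read after 1 h. Fifteen concentrations, triplicate.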

[8] = biological target: Thyrotropin receptor (Homo sapiens) (UniProt P16473); assay: qHTS assay to identify small molecule antagonists of the thyroid stimulating hormone receptor (TSHR) signaling pathway (AID 1259385; calls by dose curve; also: nearly all actives have a fitted effect of over 20% in size)
Chain of Thyrotropin receptor (Homo sapiens) (P16473 whole entry, looked up): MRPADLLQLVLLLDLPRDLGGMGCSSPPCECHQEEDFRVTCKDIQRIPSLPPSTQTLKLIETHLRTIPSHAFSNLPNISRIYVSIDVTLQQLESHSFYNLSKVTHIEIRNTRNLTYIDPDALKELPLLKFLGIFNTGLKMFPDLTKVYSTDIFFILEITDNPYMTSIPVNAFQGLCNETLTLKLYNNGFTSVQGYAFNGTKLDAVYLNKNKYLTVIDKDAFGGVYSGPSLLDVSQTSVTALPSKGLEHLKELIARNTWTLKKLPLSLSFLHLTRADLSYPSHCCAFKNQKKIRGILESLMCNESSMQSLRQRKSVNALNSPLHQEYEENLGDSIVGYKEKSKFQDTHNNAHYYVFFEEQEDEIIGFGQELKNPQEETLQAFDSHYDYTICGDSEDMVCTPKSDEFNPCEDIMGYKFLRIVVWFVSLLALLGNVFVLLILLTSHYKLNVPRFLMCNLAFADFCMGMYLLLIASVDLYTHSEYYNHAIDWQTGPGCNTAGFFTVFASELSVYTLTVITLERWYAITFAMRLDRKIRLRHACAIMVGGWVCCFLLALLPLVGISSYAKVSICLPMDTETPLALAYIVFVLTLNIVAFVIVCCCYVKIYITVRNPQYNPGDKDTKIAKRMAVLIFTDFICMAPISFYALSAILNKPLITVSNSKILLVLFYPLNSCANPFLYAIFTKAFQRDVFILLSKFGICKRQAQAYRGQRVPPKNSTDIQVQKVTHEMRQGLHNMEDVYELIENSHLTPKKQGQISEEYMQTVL
How it was run: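 TSHR-HEK293 cells were plated and held 18 h at 37C/5% CO2, then given compound plus Ro20-1724 and stimulated with TSH at 1.5 ng/mL final. After 30 min at room temperature, cAMP was detected with cAMP-d2/anti-cAMP-cryptate (1 h) by fluorescence.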

[9] = qHTS assay to identify small molecule agonists of the estrogen receptor alpha (ER-alpha) signaling pathway in the presence of an antagonist - cell viability counter screen (AID 1259386);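 also: cells exposed to compounds for 22 h at 37 °C before the viability read; nearly all actives have a fitted effect of over 30% in size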; also: potency is read from the fitted curve at half-maximal effect
How it was run: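 Fluorescent CellTiter-Fluor viability signal from VM7Luc4E2 cells, with the reagent added during the final hour of a 22hr compound exposure at 37C in the presence of 10.0nM ICI-182,780.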

[10] = biological target: Progesterone receptor (Homo sapiens) (UniProt P06401); assay: qHTS assay to identify small molecule agonists of the progesterone receptor (PR) signaling pathway (AID 1346784; calls by dose curve; also: nearly all actives have a fitted effect of over 30% in size)
Chain of Progesterone receptor (Homo sapiens) (P06401 whole entry, looked up): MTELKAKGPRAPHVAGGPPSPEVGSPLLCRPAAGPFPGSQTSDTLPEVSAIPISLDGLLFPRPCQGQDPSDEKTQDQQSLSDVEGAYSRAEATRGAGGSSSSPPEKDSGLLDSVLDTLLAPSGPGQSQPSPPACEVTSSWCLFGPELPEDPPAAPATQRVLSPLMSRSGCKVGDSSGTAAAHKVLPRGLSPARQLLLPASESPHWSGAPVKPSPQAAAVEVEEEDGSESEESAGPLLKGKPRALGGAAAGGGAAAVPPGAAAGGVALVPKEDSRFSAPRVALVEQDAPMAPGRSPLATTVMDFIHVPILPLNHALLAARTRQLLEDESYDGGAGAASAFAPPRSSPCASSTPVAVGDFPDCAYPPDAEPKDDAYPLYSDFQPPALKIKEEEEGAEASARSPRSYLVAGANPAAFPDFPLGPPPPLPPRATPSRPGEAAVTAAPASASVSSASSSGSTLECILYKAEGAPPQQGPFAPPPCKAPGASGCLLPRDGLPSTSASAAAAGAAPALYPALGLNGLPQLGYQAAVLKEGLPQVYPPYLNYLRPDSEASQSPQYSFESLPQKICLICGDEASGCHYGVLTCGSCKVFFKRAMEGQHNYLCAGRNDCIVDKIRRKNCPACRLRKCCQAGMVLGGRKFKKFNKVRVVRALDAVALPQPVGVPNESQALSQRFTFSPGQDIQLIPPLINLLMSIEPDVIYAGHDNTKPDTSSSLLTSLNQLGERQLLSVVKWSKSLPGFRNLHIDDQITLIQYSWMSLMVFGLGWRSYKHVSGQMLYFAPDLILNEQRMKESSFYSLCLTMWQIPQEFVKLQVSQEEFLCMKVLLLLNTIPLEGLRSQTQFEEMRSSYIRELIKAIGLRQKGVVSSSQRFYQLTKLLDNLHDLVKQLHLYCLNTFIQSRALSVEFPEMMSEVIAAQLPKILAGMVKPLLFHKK
How it was run: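 PR-UAS-bla HEK 293T cells (beta-lactamase reporter under UAS) in 2% charcoal-stripped FBS, dosed with 23 nL compound after 6 hr, incubated 16hr at 37C. LiveBLAzer B/G FRET substrate added, fluorescence read after 2 hours.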

[11] = qHTS assay to identify small molecule antagonists of the progesterone receptor (PR) signaling pathway - cell viability counter screen (AID 1346798); also: series mostly up to about 92 µM; nearly all actives have a fitted effect of over 50% in size
How it was run: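 PR-UAS-bla HEK293T cells, 3,000/well in 2% charcoal-stripped FBS medium, dosed with compounds plus R5020 agonist and incubated 16 h at 37C. Viability then measured in the same wells by CellTiter-Glo luminescence after 30 min at RT.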

[12] = qHTS assay to identify small molecule agonists of the progesterone receptor (PR) signaling pathway - cell viability counter screen (AID 1346799; calls by dose curve; also: nearly all actives have a fitted effect of over 45% in size; also: potency is read from the fitted curve at half-maximal effect)
How it was run: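 Counter screen in the PR-UAS-bla HEK293T wells (2% charcoal-stripped FBS, 16 h compound exposure at 37 C) after the bla read. CellTiter-Glo added, 30 min at room temperature, luminescence read as cell viability.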

[13] = qHTS assay to identify small molecule antagonists of the TGF-beta/Smad signaling pathway - cell viability counter screen (AID 1346824); also: nearly all actives have a fitted effect of over 50% in size
How it was run: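 SBE-bla HEK 293T cells were plated overnight at 37 C, then given compounds in DMSO plus TGF-beta1 (added as 0.25 ng/mL solution) for 5 hr. After the bla read, CellTiter-Glo was added to the same wells and luminescence read after 30 min at room temperature.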

[14] = qHTS assay to identify small molecule agonists of the TGF-beta/Smad signaling pathway - cell viability counter screen (AID 1346829); also: top concentration of the series differs between compounds; nearly all actives have a fitted effect of over 45% in size
How it was run: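 In parallel with the Smad reporter read, viability of HEK 293T cells stably carrying SBE-bla is quantified by ATP luminescence following 5 hr compound treatment.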

[15] = qHTS assay to identify small molecule agonists of the TGF-beta/Smad signaling pathway (AID 1346859; active = well fitted activation curve with a large enough effect in the signal ratio in the repeat runs, not every such curve was filed as active; the % refers to the signal ratio; also: series mostly up to about 77 µM)
How it was run: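 SBE-bla HEK293T cells plated overnight, then compound exposure for 5 h at 37 C. Beta-lactamase reporter read with LiveBLAzer B/G FRET substrate after 2 h at room temperature, fluorescence at 405 nm excitation, 460/530 nm emission.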

[16] = biological target: Thyrotropin-releasing hormone receptor (Homo sapiens) (UniProt P34981); assay: qHTS assay to identify small molecule antagonists of the thyrotropin-releasing hormone receptor (TRHR) signaling pathway (AID 1346877; active = well fitted inhibition curve with a large enough effect in the repeat runs, not every such curve was filed as active; also: series mostly up to about 51 µM)
Chain of Thyrotropin-releasing hormone receptor (Homo sapiens) (P34981 whole entry, looked up): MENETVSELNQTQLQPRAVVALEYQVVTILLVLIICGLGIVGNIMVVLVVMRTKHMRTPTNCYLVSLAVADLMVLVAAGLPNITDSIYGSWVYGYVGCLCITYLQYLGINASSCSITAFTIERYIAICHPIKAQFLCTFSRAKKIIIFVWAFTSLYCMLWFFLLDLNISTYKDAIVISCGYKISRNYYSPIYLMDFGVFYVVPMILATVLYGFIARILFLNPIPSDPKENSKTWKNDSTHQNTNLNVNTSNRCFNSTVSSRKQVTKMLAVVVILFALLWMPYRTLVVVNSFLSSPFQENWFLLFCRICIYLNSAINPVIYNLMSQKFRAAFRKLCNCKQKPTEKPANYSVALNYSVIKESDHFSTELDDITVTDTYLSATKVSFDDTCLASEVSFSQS
How it was run: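 In this cell-based calcium flux format, HEK293 cells expressing TRHR received test compound for 5 min before the agonist TRH (1 nM final). Dye loading lasted 2 h at 37 °C.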

[17] = biological target: Thyrotropin-releasing hormone receptor (Homo sapiens) (UniProt P34981); assay: qHTS assay to identify small molecule agonists of the thyrotropin-releasing hormone receptor (TRHR) signaling pathway (AID 1346891; calls by dose curve; also: series mostly up to about 58 µM)
How it was run: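 HEK293 cells expressing TRHR plated 18 h at 37 C/5% CO2, calcium dye-loaded 2 h at 37 C, then compound added (agonist mode); kinetic calcium fluorescence read 3 min at 1 s intervals; 15 concentrations in triplicate.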

[18] = Human pregnane X receptor (PXR) small molecule agonists, qHTS cell viability counter screen (AID 1346977); also: nearly all actives have a fitted effect of over 50% in size; also: potency is read from the fitted curve at half-maximal effect
How it was run: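 PXR-Luc HepG2 cells (2,000/well, 5% charcoal-stripped FBS) preincubated 5 hr, then exposed to compounds 24 hr at 37 C. Viability read in the same wells by CellTiter-Fluor fluorescence, reagent added at 23 hr, 1 hr incubation.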

[19] = biological target: Progesterone receptor (Homo sapiens) (UniProt P06401); assay: qHTS assay to identify small molecule antagonists of the progesterone receptor (PR) signaling pathway (AID 1346795; active = well fitted inhibition curve with a large enough effect in the signal ratio in the repeat runs, not every such curve was filed as active; the % refers to the signal ratio)
How it was run: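 PR-UAS-bla HEK293T cells with beta-lactamase reporter under UAS control, in 2% charcoal-stripped FBS, treated with compounds plus 1 nM promegestone (R5020, final) for 16 hr at 37C. Read-out: FRET beta-lactamase substrate fluorescence after 2 hr at room temperature.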

[20] = biological target: Androgen receptor (Homo sapiens) (UniProt P10275); assay: qHTS assay to identify small molecule agonists of the androgen receptor (AR) signaling pathway in the presence of an antagonist (AID 1259381; calls by dose curve; also: nearly all actives have a fitted effect of over 15% in size)
Chain of Androgen receptor (Homo sapiens) (P10275 whole entry, looked up): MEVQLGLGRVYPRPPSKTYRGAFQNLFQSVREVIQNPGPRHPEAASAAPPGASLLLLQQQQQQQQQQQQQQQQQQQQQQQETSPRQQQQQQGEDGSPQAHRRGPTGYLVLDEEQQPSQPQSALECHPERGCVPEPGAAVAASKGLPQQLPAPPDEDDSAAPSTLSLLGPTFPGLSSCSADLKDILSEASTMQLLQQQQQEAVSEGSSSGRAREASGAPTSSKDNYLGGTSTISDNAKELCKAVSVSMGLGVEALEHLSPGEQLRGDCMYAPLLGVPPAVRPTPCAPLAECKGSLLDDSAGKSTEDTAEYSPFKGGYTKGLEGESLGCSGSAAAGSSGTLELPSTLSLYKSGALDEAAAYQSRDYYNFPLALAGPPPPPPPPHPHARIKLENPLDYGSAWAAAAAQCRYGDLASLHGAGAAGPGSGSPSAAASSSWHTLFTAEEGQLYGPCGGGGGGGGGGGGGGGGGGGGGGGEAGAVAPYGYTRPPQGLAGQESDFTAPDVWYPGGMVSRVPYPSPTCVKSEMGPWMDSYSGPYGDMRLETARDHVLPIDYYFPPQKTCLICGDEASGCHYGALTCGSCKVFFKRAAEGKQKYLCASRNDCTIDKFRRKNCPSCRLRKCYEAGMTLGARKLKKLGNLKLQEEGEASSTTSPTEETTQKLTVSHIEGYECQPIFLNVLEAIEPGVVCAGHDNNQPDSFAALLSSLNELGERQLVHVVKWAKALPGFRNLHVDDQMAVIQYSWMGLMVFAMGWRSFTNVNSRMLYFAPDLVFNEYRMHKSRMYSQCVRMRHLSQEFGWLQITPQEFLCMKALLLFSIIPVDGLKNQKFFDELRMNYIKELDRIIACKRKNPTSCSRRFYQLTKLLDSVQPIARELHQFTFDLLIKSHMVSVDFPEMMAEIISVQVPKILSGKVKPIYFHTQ
How it was run: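 Here, 15-concentration compound series were pin-transferred onto MDA-kb2 MMTV-luciferase cells already dosed with nilutamide (3.0uM final). After 16hr at 37C, ONE-Glo was added and luminescence read 30min later at room temperature.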

## C[C@@H]1C[C@H]2[C@@H]3CCC4=CC(=O)C=C[C@]4(C)[C@@]3(F)[C@@H](O)C[C@]2(C)[C@@]1(O)C(=O)COP(=O)(O)O
[1]
  Potency: inactive
[2]
  Potency: inactive
[3]
  Potency: inactive
[4]
  Potency: inactive
[5]
  Potency: inactive
[6]
  Potency: inactive
[7]
  Potency: inactive
[8]
  Potency: inactive
[9]
  Potency: inactive
[10]
  Potency: inactive
[11]
  Potency: inactive
[12]
  Potency: inactive
[13]
  outcome: inactive
[14]
  Potency: inactive
[15]
  Potency: inactive
[16]
  outcome: inactive
[17]
  outcome: inactive
[18]
  Potency: inactive

## O=C(O)CNC(=O)c1ccccc1I
[1]
  Potency: inactive
[2]
  Potency: inactive
[3]
  Potency: inactive
[4]
  Potency: inactive
[5]
  Potency: inactive
[6]
  Potency: inactive
[7]
  Potency: inactive
[8]
  Potency: inactive
[9]
  Potency: inactive
[10]
  Potency: inactive
[19]
  Potency: inactive
[11]
  Potency: inactive
[12]
  Potency: inactive
[13]
  outcome: inactive
[14]
  Potency: inactive
[15]
  Potency: inactive
[18]
  Potency: inactive

## CC12CC3CC(C)(C1)CC(N)(C3)C2
[1]
  Potency: inactive
[2]
  Potency: inactive
[3]
  Potency: inactive
[4]
  Potency: inactive
[5]
  Potency: inactive
[6]
  Potency: inactive
[7]
  Potency: inactive
[8]
  Potency: inactive
[9]
  Potency: inactive
[10]
  Potency: inactive
[19]
  Potency: inactive
[11]
  Potency: inactive
[12]
  Potency: inactive
[13]
  outcome: inactive
[14]
  Potency: inactive
[15]
  Potency: inactive

## O=C(O)CO
[1]
  Potency: inactive
[2]
  Potency: inactive
[3]
  Potency: inactive
[4]
  Potency: inactive
[5]
  Potency: inactive
[6]
  Potency: inactive
[7]
  Potency: inactive
[9]
  Potency: inactive
[19]
  Potency: inactive
[11]
  Potency: inactive
[12]
  Potency: inactive
[13]
  outcome: inactive
[14]
  Potency: inactive
[15]
  Potency: inactive
[16]
  outcome: inactive
[17]
  outcome: inactive
[18]
  Potency: inactive

## O=C(c1ccccc1)C1CCC1
[1]
  Potency: inactive
[2]
  Potency: inactive
[3]
  Potency: inactive
[4]
  Potency: inactive
[5]
  Potency: inactive
[6]
  Potency: inactive
[7]
  Potency: inactive
[8]
  Potency: inactive
[9]
  Potency: inactive
[11]
  Potency: inactive
[13]
  outcome: inactive
[14]
  Potency: inactive
[15]
  Potency: inactive
[16]
  outcome: inactive
[17]
  outcome: inactive
[18]
  Potency: inactive

## Cc1ccc(N(CC2=NCCN2)c2cccc(O)c2)cc1
[1]
  Potency: inactive
[2]
  Potency: inactive
[3]
  Potency: inactive
[4]
  Potency: inactive
[5]
  Potency: inactive
[6]
  Potency: inactive
[7]
  Potency: inactive
[8]
  Potency: inactive
[10]
  Potency: inactive
[19]
  Potency: inactive
[11]
  Potency: inactive
[12]
  Potency: inactive
[13]
  outcome: inactive
[14]
  Potency: inactive
[18]
  Potency: inactive

## CCN(CC)CC(=O)Nc1c(C)cccc1C(=O)OC
[1]
  Potency: inactive
[2]
  Potency: inactive
[3]
  Potency: inactive
[4]
  Potency: inactive
[5]
  Potency: inactive
[6]
  Potency: inactive
[7]
  Potency: inactive
[8]
  Potency: inactive
[9]
  Potency: inactive
[10]
  Potency: inactive
[19]
  Potency: inactive
[11]
  Potency: inactive
[12]
  Potency: inactive
[13]
  outcome: inactive
[14]
  Potency: inactive
[15]
  Potency: inactive
[18]
  Potency: inactive

## CCN(CC)c1ccc(C(=C2C=CC(=[N+](CC)CC)C=C2)c2ccc(S(=O)(=O)O)cc2S(=O)(=O)[O-])cc1
[1]
  Potency: inactive
[2]
  Potency: inactive
[3]
  Potency: 27.3 µM (active)
[4]
  Potency: 27.3 µM (active)
[20]
  Potency: inactive
[9]
  Potency: 17.2 µM (active)
[10]
  Potency: inactive
[19]
  Potency: inactive
[12]
  Potency: 24.3 µM (active)
[15]
  Potency: inactive
[16]
  outcome: inactive
[17]
  outcome: inactive
[18]
  Potency: 15.4 µM (active)
